# In PubChem BioAssay AID1672 (Johns Hopkins Ion Channel Center, 2009):
# The whole screen tested about 310,000 compounds, of which about 2,600 (0.84%) were called active. This excerpt belongs to a sample that is enriched for actives. Unmarked numbers belong to inactive results.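 How the source made its calls: active means fluorescence ratio B-score at or below minus 3 SD of library scores, with starting-brightness B-score within 2 SD (cut at about -4.2 in these data); inactive means the rest.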
# Target: Inward rectifier potassium channel 2 (Mus musculus) (UniProt P35561)
# Experiment: blocks the mouse Kir2.1 inward-rectifier potassium channel (AID 1672);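 further: channel flux triggered by added potassium and thallium sulfate stimulus; B-score of peak minus minimum fluorescence over baseline after thallium stimulus; more negative B-score means stronger Kir2.1 block with less thallium influx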
# Details: HEK293-Kir2.1, FluxOR thallium flux fluorescence; at 10 µM; active compounds read low
# Sequence of Inward rectifier potassium channel 2 (Mus musculus) (P35561 whole entry, looked up): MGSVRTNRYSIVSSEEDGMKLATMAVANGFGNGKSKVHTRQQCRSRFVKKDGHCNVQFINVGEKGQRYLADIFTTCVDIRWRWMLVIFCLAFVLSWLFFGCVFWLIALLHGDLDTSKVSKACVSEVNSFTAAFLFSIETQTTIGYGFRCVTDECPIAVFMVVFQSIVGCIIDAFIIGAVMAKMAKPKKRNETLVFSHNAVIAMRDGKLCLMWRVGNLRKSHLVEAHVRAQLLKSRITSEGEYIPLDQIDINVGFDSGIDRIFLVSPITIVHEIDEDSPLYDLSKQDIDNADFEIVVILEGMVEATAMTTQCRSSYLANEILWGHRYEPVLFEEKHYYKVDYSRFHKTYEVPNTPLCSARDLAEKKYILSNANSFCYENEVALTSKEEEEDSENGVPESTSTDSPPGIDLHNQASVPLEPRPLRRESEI
row,Structure (SMILES),B-score
1,CC1CN(C(=O)CCC(=O)NCCCN2CCC(Cc3ccccc3)CC2)c2cc(Cl)ccc2O1 (configuration not stated),-9.24 (active)
2,O=C(NCc1ccccn1)Nc1ccc(Cl)cc1,0.46
3,Cc1cccc(Nc2nc(NCCO)nc(N3CCCC3)n2)c1,0.27
4,COc1ccccc1-c1nc(SC)n[nH]1,0.18
5,O=C(CN1CCOCC1)Nc1cccc([N+](=O)[O-])c1,-1.26
6,CSCC(=O)N1CCCC(C(=O)c2cc(F)ccc2F)C1 (configuration not stated),1.27
7,C=CCNC(=O)COc1coc(CN2CCN(Cc3ccccc3)CC2)cc1=O,0.45
8,C/C=C(/C)C(=O)OC1Cc2c(ccc3ccc(=O)oc23)OC1(C)C (configuration not stated),-6.49 (active)
9,CN(Cc1nc2ccccc2s1)C(=O)c1ccc(F)cc1,1.03
10,CC(C)NC(=S)N1CCN(C(c2ccccc2)c2ccccc2)CC1,0.81
11,Cc1ccc(C)c(-c2nnc(NC(=O)CS(=O)(=O)c3ccccc3)o2)c1,1.4
12,CCCCOC(=O)Cn1c(=N)n(CCN(CC)CC)c2ccccc21,1.01
13,CCN(CC)C(=O)CC(c1ccc2c(c1)OCO2)c1c(OC)cc(OC)c2c(-c3ccccc3)cc(=O)oc12 (configuration not stated),1.58
14,COc1cccc2[nH]c(C(=O)NCCc3ccccc3)cc12,0.06
15,Cc1cccc(NC(=O)c2ccc(S(=O)(=O)N(C)CC3CCCO3)cc2)c1C (configuration not stated),1.86
16,Cc1nc(-c2ccccc2)sc1C1(C)CC(c2cccnc2)=NO1 (configuration not stated),-0.61
17,CC(=O)Nc1ccc(Nc2c3ccccc3nc3ccccc23)cc1,0.07
18,CC(=O)Nc1cccc(C(=O)OCC(=O)NCc2cc(C)c(O)c(C)c2)c1,-1.5
19,COc1ccccc1NS(=O)(=O)c1ccc(C(=O)N2CCN(c3ccccc3O)CC2)cc1,-0.57
20,CCN(CC)CCOCCOc1ccc(Cl)c2ccccc12,-2.53
21,CC(C)(c1ccccc1)c1ccc(OCCN)cc1,-6.43 (active)
22,Cc1nc2ccc(C(=O)N(C)CC3CCCN(CCc4ccc(Cl)cc4)C3)cc2[nH]1 (configuration not stated),-1.32
23,Cc1ccn2c(=O)nc(SCC(=O)NCc3ccc4c(c3)OCO4)nc2c1,-1.61
24,CCOc1ccccc1NS(=O)(=O)c1cc2c3c(c1)C(C)C(=O)N3CCC2 (configuration not stated),-0.71
25,O=C1c2ccccc2C(=O)c2c1cccc2N1CCN(C/C=C/c2ccccc2)CC1,1.06

row,Structure (SMILES),B-score
1,c1ccc(CSc2nnc(-c3ccco3)c(-c3ccco3)n2)cc1,0.54
2,COC(=O)[C@@]12CCCN1[C@H](c1ccc(-c3ccc(F)cc3)c(OC)c1)[C@H]1C(=O)N(C)C(=O)[C@H]12,-0.2
3,CCOC(=O)c1cc(NC(=O)c2cccnc2)ccn1,0.04
4,Cc1ccc(SC(C)C(=O)NCc2ccc(F)cc2)cc1 (configuration not stated),-0.79
5,CSc1ccc(Cl)c(C(=O)OCC(=O)N2CC(C)OC(C)C2)c1 (configuration not stated),-0.84
6,CCCNC(=O)c1onc(CSc2ccc(F)cc2)c1C(=O)NC(C)C,-1.25
7,Cc1c(Cl)cccc1NC(=S)NCC(O)c1ccccc1 (configuration not stated),-4.47 (active)
8,COc1ccccc1OCC(O)CN1CCOCC1 (configuration not stated),1.4
9,CC1=NCCN1S(=O)(=O)c1cccc([N+](=O)[O-])c1,0
10,Nc1ccccc1SCc1cc([N+](=O)[O-])cc2c1OCOC2,-4.96 (active)
11,Cc1ccc(C(C)C)cc1OCCN1CCCC1,-1.08
12,CSc1ccc(CN2C(=O)NC3(CCCCCC3)C2=O)cc1,1.22
13,COc1ccccc1OCCNCC(O)COc1cccc2[nH]c3ccccc3c12 (configuration not stated),-4.77 (active)
14,Cc1sc(NC(=O)C2=COCCO2)c(C#N)c1C,-0.98
15,CCOc1ccc(C(C)=O)cc1COC(=O)CNC(=O)c1cccs1,-0.97
16,Cc1ccc(S(=O)(=O)NC(C)C(=O)NCc2ccc(Cl)cc2)cc1 (configuration not stated),1.6
17,O=C(NCC1CC1)c1onc(CSc2ccccc2)c1C(=O)NCC1CC1,-0.33
18,CCCC[C@@H]1CN=C(N)N1CCCC,0
19,Nc1ccccc1SC(C[N+](=O)[O-])c1ccccc1 (configuration not stated),-7.5 (active)
20,CN(Cc1ccccc1)CC(O)COc1ccc(CNCc2cc3ccccc3s2)cc1 (configuration not stated),-11.4 (active)
21,O=C(Nc1nc2ccc([N+](=O)[O-])cc2s1)c1ccc(S(=O)(=O)N2CCCc3ccccc32)cc1,1.56
22,Cc1cc(NC(=O)C(C)SCC(=O)Nc2ccccc2N2CCCCC2)no1 (configuration not stated),-4.17
23,COc1ccc(Nc2nnc(C)c3ccccc23)cc1,-0.1
24,Cc1ccc(OCCCn2c(=O)oc3ccccc32)cc1,-1.92
25,COc1ccc(S(=O)(=O)NCC(c2ccc(C)cc2)N2CCN(C)CC2)cc1OC (configuration not stated),1.23

row,Structure (SMILES),B-score
1,COc1ccc(NC(=O)/C(Cl)=C(/Cl)S(=O)Cc2ccc(C)cc2)cn1 (configuration not stated),-5.16 (active)
2,CC(C)c1ccc(N2CCN(C(=O)c3ccccc3NC(=O)/C=C(\C(=O)O)c3ccccc3)CC2)cc1,-8.79 (active)
3,CCCOc1ccc(Cl)cc1Nc1nc(NCCO)nc(N2CCCC2)n1,0.67
4,CCCC(O)(c1ccc(OC)cc1)C(CN(C)C)c1ccccc1 (configuration not stated),-2.85
5,OCc1ccc(-c2ccccc2)c(-c2ccccc2)c1,-1.83
6,COc1cccc(CN(C)CC2CCCN(CCc3ccc(Cl)cc3)C2)c1OC (configuration not stated),-8.2 (active)
7,Cc1ccc(NC(=O)CN(C)Cc2ccc(F)cc2)c([N+](=O)[O-])c1,-0.89
8,CCCCOC(=O)CNc1nnc(SCC(=O)OCC)[nH]c1=O,-5.69 (active)
9,CCOc1ccc(C(C)=O)cc1COC(=O)CN1C(=O)NC2(CCCC2)C1=O,-1.53
10,Cc1cc(C)cc(NC(=O)COc2coc(CN3CCN(c4ccccc4)CC3)cc2=O)c1,0
11,CCCc1cc(=O)[nH]c(SCC(=O)c2cc(C)n(CCC)c2C)n1,-6.83 (active)
12,O=C(NC1CCN(Cc2ccccc2)CC1)c1c(F)cccc1F,0.03
13,Cn1c(SCC(=O)N2CCCc3ccccc32)nc2ccccc2c1=O,-6.03 (active)
14,CCC(c1nnc(SCC(=O)NNC(=O)c2ccccc2)n1Cc1ccccc1)N(C)C (configuration not stated),0.93
15,CC(=O)Nc1ccc(C(=O)Nc2cccc(S(=O)(=O)NC3=NCCC3)c2)cc1,-0.82
16,CC1CN(S(=O)(=O)c2ccccc2)C(C)CN1S(=O)(=O)c1ccccc1 (configuration not stated),-1.27
17,CC(O)CNCCOc1cccc(Oc2ccccc2)c1 (configuration not stated),-2.96
18,CC(C)CN(C(=O)Cn1c(=O)cnc2ccccc21)C1CCS(=O)(=O)C1 (configuration not stated),-2.2
19,Cc1ccc(NC(=O)c2cnc(SCC(=O)NCC3CCCO3)n(C)c2=O)cc1 (configuration not stated),0.42
20,CC(C)(C)S(=O)(=O)c1ccccc1-c1noc(-c2ccccc2)c1C(N)=O,-0.65
21,O=C(Nc1ccc2nc3n(c(=O)c2c1)CCCC3)c1ccc(Cl)nc1,-0.4
22,CC(C)(C)c1cc2cccnc2n1Cc1cccc(F)c1,-5.77 (active)
23,OCCNCCOc1ccc(Cl)c(Cl)c1,0.04
24,CC(Oc1ccc(Br)cc1)C(=O)NCC(c1ccco1)N1CCCCC1 (configuration not stated),-1.52
25,Clc1ccc(-c2cc(-c3ccccn3)on2)c(Cl)c1,0.99

row,Structure (SMILES),B-score
1,O=C(COc1ccccc1Cl)Nc1ccccc1C(=O)NC1CC1,-1.39
2,CC(=O)c1cc(CN2CCC(C(=O)Nc3cccc(-c4cscn4)c3)CC2)cs1,-2.25
3,Cc1ccc(S(=O)(=O)CCC(=O)Nc2nnc(CC(C)C)s2)cc1,0.9
4,CC1CN(C(=O)CCC(=O)NCc2cccnc2)c2ccccc2O1 (configuration not stated),-0.67
5,CCOc1ccc(C(c2c(C)[nH][nH]c2=O)c2c(C)[nH][nH]c2=O)cc1OCC,-0.06
6,COCCNCCOCCOc1cccc(OC)c1,-0.8
7,O=C(Nc1ncccc1O)c1ccc(S(=O)(=O)N2CCCC2)cc1,-0.16
8,CCOc1ccc(NS(=O)(=O)c2ccc(C(=O)NC3CCN(Cc4ccccc4)CC3)cc2)cc1,-0.37
9,CCC(C)N(C(=O)CSc1ncnc2c1cnn2-c1ccccc1)C1CCS(=O)(=O)C1 (configuration not stated),0.08
10,COc1ccc(CCC(C)N2CCc3ccccc3C2)cc1 (configuration not stated),-8.02 (active)
11,COCC(C)NCc1cc(Br)ccc1OC (configuration not stated),1.7
12,COc1cc(/C=N/O)cc(Br)c1OCc1cccc(Cl)c1,-0.84
13,CC(C)(C)NCCCOc1ccc(Cl)cc1C(C)(C)C,-3
14,CC1CC(C)(C)NC(=S)N1CCC(=O)N1CCN(Cc2ccccc2)CC1 (configuration not stated),-0.96
15,O=C(Oc1ccc(-c2nnco2)cc1)c1ccc(F)c(S(=O)(=O)N2CCOCC2)c1,0.69
16,COc1ccc(C(CNC(=O)c2cccc(S(=O)(=O)Nc3ccccc3Cl)c2)N2CCOCC2)cc1 (configuration not stated),0.72
17,O=C(c1ccc(OC2CCN(C/C=C/c3ccc(F)cc3)CC2)cc1)N1CCCCC1,-2.2
18,COCOc1cc(O)c(C(=O)/C=C/c2ccc(OCOC)c(OCOC)c2)c(OCOC)c1,1.19
19,Cc1ccc(-c2nc(CSCC(=O)NC3CCN(Cc4ccccc4)CC3)c(C)o2)cc1,-4.77 (active)
20,CC1CC(=S)Nc2ccccc2N1Cc1ccccc1 (configuration not stated),-4.8 (active)
21,CC(NCc1ccccc1OC1CCCC1)c1ccccc1 (configuration not stated),-12.7 (active)
22,Cc1ccc(OCc2nc3ccccc3n2C)cc1,-0.43
